ChEMBL document CHEMBL1961873, “Compounds: GSK PKIS; Assays: Nanosyn kinase panel” (2012)

Tests used:
[1] = biological target: T1, Muscle, skeletal receptor tyrosine-protein kinase (Homo sapiens) (UniProt O15146); settings: at 1 µM;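 further: reported value is the mean percent inhibition of MuSK kinase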
T1 sequence (whole entry): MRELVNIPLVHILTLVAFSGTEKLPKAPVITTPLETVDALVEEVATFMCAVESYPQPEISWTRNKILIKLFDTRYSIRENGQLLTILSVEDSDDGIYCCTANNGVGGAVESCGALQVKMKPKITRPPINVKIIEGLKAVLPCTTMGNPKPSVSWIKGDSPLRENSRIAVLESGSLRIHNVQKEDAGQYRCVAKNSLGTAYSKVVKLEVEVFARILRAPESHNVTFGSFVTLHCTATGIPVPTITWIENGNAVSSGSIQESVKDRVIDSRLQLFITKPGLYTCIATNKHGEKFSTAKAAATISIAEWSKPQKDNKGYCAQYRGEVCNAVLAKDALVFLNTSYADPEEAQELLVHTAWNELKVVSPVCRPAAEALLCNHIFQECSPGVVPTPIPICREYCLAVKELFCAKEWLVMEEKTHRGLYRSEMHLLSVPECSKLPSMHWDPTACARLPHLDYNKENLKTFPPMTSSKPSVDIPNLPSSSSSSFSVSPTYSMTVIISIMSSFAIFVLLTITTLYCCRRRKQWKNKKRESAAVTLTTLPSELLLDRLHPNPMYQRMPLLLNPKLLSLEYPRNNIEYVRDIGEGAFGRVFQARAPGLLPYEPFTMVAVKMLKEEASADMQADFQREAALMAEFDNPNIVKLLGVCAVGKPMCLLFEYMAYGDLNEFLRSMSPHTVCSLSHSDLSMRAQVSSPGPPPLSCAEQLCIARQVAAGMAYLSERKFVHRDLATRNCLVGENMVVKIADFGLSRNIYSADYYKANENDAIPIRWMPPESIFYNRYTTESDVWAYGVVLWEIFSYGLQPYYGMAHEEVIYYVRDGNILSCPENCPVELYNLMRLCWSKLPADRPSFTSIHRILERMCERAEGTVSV

[2] = biological target: Platelet-derived growth factor receptor alpha (Homo sapiens) (UniProt P16234); settings: at 0.1 µM
Chain of Platelet-derived growth factor receptor alpha (Homo sapiens) (P16234 whole entry): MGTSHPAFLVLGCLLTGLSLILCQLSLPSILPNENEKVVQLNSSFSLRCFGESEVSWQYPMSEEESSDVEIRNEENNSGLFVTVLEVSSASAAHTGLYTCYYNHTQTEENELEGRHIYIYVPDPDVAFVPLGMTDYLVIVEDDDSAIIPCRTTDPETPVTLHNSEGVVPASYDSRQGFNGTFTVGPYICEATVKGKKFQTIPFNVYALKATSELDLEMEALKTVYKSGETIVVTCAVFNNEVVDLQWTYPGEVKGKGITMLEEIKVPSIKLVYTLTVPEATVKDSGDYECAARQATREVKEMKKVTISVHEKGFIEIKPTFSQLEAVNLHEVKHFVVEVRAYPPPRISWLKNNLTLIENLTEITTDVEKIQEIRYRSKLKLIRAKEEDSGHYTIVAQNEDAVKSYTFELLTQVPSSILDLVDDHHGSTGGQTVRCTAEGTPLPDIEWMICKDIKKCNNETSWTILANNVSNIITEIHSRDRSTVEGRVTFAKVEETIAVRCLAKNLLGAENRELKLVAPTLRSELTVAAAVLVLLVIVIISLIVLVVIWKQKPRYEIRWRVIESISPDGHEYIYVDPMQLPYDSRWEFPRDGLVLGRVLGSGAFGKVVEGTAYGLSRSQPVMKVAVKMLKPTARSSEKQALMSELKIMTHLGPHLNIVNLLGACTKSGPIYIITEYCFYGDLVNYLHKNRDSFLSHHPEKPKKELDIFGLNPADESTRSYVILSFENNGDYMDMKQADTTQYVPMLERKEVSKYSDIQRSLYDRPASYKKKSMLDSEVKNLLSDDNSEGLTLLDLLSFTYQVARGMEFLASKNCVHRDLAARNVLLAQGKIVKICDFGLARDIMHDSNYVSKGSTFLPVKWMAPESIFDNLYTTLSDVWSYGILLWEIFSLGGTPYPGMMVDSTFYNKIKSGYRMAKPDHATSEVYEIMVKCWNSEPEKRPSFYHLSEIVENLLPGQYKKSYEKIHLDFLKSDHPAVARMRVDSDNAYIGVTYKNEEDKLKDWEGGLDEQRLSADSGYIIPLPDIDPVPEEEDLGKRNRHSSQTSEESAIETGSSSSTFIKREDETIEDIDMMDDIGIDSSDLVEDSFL

[3] = biological target: Platelet-derived growth factor receptor alpha (Homo sapiens) (UniProt P16234); settings: at 1 µM
[4] = system: Platelet-derived growth factor receptor alpha (Homo sapiens), P16234 [D842V]; settings: at 0.1 µM
Chain of Platelet-derived growth factor receptor alpha (Homo sapiens), P16234 [D842V] (P16234 whole entry D842V): as the sequence (P16234 whole entry) above, with D842V counted along it

[5] = system: Platelet-derived growth factor receptor alpha (Homo sapiens), P16234 [D842V]; settings: at 1 µM
[6] = system: Platelet-derived growth factor receptor alpha (Homo sapiens), P16234 [T674I]; settings: at 0.1 µM
[7] = system: Platelet-derived growth factor receptor alpha (Homo sapiens), P16234 [T674I]; settings: at 1 µM
[8] = system: Platelet-derived growth factor receptor alpha (Homo sapiens), P16234 [V561D]; settings: at 0.1 µM
[9] = system: Platelet-derived growth factor receptor alpha (Homo sapiens), P16234 [V561D]; settings: at 1 µM
[10] = biological target: Platelet-derived growth factor receptor beta (Homo sapiens) (UniProt P09619); settings: at 0.1 µM
[11] = biological target: Platelet-derived growth factor receptor beta (Homo sapiens) (UniProt P09619); settings: at 1 µM
[12] = biological target: Tyrosine-protein kinase FRK (Homo sapiens) (UniProt P42685); settings: at 0.1 µM
Chain of Tyrosine-protein kinase FRK (Homo sapiens) (P42685 whole entry): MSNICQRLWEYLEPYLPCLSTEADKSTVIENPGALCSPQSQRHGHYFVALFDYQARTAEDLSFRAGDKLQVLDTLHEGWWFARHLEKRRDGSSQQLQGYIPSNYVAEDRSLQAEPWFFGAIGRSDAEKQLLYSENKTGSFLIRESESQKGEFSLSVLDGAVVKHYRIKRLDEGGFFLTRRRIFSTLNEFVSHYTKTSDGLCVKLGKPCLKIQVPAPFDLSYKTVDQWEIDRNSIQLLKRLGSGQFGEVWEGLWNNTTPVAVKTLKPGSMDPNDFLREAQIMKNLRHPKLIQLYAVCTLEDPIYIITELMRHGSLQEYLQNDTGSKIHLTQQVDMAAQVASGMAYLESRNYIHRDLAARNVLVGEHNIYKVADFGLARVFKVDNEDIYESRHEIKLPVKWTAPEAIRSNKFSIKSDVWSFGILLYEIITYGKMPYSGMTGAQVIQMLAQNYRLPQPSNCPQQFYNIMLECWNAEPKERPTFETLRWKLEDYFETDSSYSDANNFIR

[13] = biological target: Tyrosine-protein kinase FRK (Homo sapiens) (UniProt P42685); settings: at 1 µM
[14] = biological target: Protein-tyrosine kinase 2-beta (Homo sapiens) (UniProt Q14289); settings: at 0.1 µM
Chain of Protein-tyrosine kinase 2-beta (Homo sapiens) (Q14289 whole entry, looked up): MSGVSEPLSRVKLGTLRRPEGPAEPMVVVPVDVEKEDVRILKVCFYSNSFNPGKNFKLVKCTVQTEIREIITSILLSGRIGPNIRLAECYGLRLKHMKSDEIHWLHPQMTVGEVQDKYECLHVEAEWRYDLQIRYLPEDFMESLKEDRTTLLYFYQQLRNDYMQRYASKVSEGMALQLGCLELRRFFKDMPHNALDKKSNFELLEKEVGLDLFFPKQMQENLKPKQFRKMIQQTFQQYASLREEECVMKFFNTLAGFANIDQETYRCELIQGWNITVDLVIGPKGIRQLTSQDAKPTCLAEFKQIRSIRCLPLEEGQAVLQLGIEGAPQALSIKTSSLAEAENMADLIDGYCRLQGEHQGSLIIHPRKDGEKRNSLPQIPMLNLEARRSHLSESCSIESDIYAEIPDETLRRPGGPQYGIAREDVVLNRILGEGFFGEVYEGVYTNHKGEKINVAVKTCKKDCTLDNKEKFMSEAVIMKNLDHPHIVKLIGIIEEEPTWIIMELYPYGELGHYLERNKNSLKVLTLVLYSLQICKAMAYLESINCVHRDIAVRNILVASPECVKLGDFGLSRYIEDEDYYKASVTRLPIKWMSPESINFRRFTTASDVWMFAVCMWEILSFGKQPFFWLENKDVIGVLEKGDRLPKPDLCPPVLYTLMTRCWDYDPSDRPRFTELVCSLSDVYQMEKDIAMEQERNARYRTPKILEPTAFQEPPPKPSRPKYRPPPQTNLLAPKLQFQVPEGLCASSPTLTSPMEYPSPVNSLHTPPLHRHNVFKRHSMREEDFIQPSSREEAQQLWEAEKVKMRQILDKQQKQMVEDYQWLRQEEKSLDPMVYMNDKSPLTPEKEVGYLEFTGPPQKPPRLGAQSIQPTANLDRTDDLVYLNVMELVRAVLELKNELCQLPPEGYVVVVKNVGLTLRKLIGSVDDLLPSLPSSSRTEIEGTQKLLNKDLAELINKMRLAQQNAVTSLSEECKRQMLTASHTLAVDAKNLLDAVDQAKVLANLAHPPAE

[15] = biological target: Protein-tyrosine kinase 2-beta (Homo sapiens) (UniProt Q14289); settings: at 1 µM
[16] = biological target: Proto-oncogene tyrosine-protein kinase receptor Ret (Homo sapiens) (UniProt P07949); settings: at 0.1 µM
[17] = biological target: Proto-oncogene tyrosine-protein kinase receptor Ret (Homo sapiens) (UniProt P07949); settings: at 1 µM
[18] = system: Proto-oncogene tyrosine-protein kinase receptor Ret (Homo sapiens), P07949 [V804L]; settings: at 0.1 µM
Chain of Proto-oncogene tyrosine-protein kinase receptor Ret (Homo sapiens), P07949 [V804L] (P07949 whole entry V804L): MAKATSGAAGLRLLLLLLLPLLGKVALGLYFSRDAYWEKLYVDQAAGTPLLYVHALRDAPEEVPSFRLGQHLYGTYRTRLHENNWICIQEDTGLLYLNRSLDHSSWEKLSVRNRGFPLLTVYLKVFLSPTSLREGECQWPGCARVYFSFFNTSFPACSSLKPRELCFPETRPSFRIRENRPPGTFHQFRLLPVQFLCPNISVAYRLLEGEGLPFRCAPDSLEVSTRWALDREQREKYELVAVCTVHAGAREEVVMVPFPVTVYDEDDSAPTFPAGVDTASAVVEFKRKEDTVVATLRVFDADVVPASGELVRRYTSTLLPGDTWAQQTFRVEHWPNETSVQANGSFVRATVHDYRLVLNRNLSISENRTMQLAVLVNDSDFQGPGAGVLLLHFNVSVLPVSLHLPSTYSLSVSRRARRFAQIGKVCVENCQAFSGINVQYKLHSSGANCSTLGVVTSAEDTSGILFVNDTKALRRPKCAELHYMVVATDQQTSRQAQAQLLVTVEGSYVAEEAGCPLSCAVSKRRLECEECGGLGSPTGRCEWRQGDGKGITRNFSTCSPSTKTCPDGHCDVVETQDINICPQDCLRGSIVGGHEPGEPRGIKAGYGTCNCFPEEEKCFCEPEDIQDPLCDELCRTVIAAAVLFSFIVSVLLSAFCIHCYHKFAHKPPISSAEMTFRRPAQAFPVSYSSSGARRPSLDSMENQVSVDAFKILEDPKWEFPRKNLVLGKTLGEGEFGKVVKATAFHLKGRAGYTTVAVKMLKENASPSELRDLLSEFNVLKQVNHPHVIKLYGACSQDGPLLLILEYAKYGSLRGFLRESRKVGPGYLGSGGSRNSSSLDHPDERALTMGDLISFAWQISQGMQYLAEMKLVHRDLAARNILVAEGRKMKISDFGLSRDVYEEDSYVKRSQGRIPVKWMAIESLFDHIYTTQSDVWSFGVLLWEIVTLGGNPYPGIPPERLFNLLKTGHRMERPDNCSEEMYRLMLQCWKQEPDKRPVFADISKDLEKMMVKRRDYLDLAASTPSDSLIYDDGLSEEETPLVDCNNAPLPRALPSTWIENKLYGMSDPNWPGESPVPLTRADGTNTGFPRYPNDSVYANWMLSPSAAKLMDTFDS

[19] = system: Proto-oncogene tyrosine-protein kinase receptor Ret (Homo sapiens), P07949 [V804L]; settings: at 1 µM
[20] = system: Proto-oncogene tyrosine-protein kinase receptor Ret (Homo sapiens), P07949 [Y791F]; settings: at 0.1 µM

| Structure (SMILES) | inhibition [1] | inhibition [2] | inhibition [3] | inhibition [4] | inhibition [5] | inhibition [6] | inhibition [7] | inhibition [8] | inhibition [9] | inhibition [10] | inhibition [11] | inhibition [12] | inhibition [13] | inhibition [14] | inhibition [15] | inhibition [16] | inhibition [17] | inhibition [18] | inhibition [19] | inhibition [20] |
| --- | --- | --- | --- | --- | --- | --- | --- | --- | --- | --- | --- | --- | --- | --- | --- | --- | --- | --- | --- | --- |
| COc1cc(C)c(N(C)C(=O)CN(C)C)cc1Nc1nc(Nc2cccc(F)c2C(N)=O)c2cc[nH]c2n1 | 3.08% | 4.02% | 7.22% | 0.9% | 0.89% | 1.14% | -0.57% | -2.16% | 2.56% | 0.52% | 2.38% | -0.14% | 1.16% | 14.7% | 45.8% | 6.8% | 3.71% | 8.2% | 4.18% | 3.57% |
| CCN(CC)Cc1ccc(Nc2nccc(-c3cnn4ncccc34)n2)cc1 | 30.5% | 17.5% | 55.5% | 10.1% | 51.1% | 6.93% | 34.9% | 18% | 64.2% | 29.1% | 71.8% | 2.63% | 3.76% | 24.8% | 81.3% | 4.61% | 12.8% | 2.46% | 16.3% | 5.39% |
| O=C1NC(=O)C(c2cccc(Cl)c2)=C1Nc1ccc(Cl)c(C(=O)O)c1 | 3.32% | 5.36% | 9.61% | 0.72% | 1.68% | 6.92% | 5.66% | 2.77% | 0.49% | 1.55% | 8.9% | -0.46% | 2.48% | 7.05% | 6.6% | 7.27% | 3.52% | 5.17% | 7.71% | 3.26% |
| COc1cc2ncn(-c3cc(OCc4cccs4)c(C(N)=O)s3)c2cc1OC | 12.1% | 36% | 77.6% | 19.4% | 72.8% | 7.11% | 57.7% | 24.7% | 72.9% | 31.2% | 72.5% | 1.41% | 1.32% | 3.08% | 6.94% | 11.9% | 43.5% | 7.23% | 24.7% | 15% |
| COc1cc(Nc2ncc3c(C)nc(-c4cccc(C(F)(F)F)c4)n3n2)cc(OC)c1OC | 19% | 13% | 25.8% | 2.68% | 13.1% | 7.3% | 8.12% | 5.66% | 14.6% | 10.3% | 38% | 1.36% | 0.31% | 11.8% | 39.6% | 7.14% | 39.1% | 16.7% | 57.4% | 8.01% |
| CN1CCN(CCCNc2nc3ccc(Oc4ccc(NC(=O)Nc5cc(C(F)(F)F)ccc5F)cc4)cc3[nH]2)CC1 | 59.2% | 32.6% | 76.4% | 2.11% | 4.41% | 29.5% | 90.7% | 36% | 80.7% | 14.1% | 25.8% | -0.13% | 5.78% | 6.22% | 7.87% | 76.2% | 86.2% | 38.8% | 74.9% | 65.8% |
| C[C@@H](Oc1cc(-n2cnc3ccc(OCC4CCN(C)CC4)cc32)sc1C(N)=O)c1ccccc1Cl | 88.3% | 26.5% | 75.7% | 10.9% | 54.2% | 12.7% | 62.1% | 14.7% | 64.7% | 39.8% | 84.7% | 3.53% | 3.93% | 5.71% | 13.7% | 6.25% | 18.2% | 5.76% | 16.7% | 8.22% |
| COc1cc2ncn(-c3cc(OCc4ccccc4C(F)(F)F)c(C(C)=O)s3)c2cc1OC | 3.03% | 10.4% | 31.8% | 3.21% | 13.8% | 5.42% | 13.4% | 3.99% | 19.7% | 8.96% | 21.5% | 0.97% | 2.94% |  |  | 4.62% | 5.58% | 5.33% | 9.72% | 7.72% |
| COc1ccc2cc(-c3c(-c4ccncc4)nc(-c4ccc(S(C)(=O)=O)cc4C)n3C)ccc2c1 | 6.38% | 7.63% | 23.6% | 2.7% | 12.3% | 7.17% | 10.1% | 8.36% | 15.3% | 2.38% | 13.2% | 3.55% | 2.3% | 12.8% | 12.4% | 4.93% | 22.2% | 2.68% | 4.41% | 3.67% |
| NS(=O)(=O)c1ccc(Nc2cc(-c3ccc(O)c(F)c3)n[nH]2)cc1 | 41% | 17% | 61.5% | 4.48% | 39.5% | 11.1% | 73.5% | 33.2% | 68.3% | 11.8% | 53.4% | -1.68% | 0.93% | -2.28% | -1.9% | 11.3% | 55% | 10.6% | 47.6% | 14.1% |
| NC(=O)c1cc(-c2ccc(F)cc2)cc(-c2ccncc2)c1N | 1.32% | 3.04% | 7.4% | 1.68% | 12.2% | 4.18% | 7.19% | 3.94% | 4.61% | 2.02% | 5.05% | 1.66% | 1.82% |  |  | 6.04% | 1.69% | 2.31% | 2.03% | 4.64% |
| c1ccc(Oc2ccc(Nc3ncc(-c4ccccc4)o3)cc2)cc1 | 2.81% | 7.17% | 11.5% | 4.48% | 3.18% | 4.06% | 10% | 7.31% | 19.6% | 3.82% | 10.3% | -0.25% | 1.21% | 6.6% | 8.05% | 5.96% | 3.49% | 4.18% | 6.54% | 5.06% |
| O=C(Nc1n[nH]c2nc(-c3ccco3)ccc12)C1CC1 | 7.97% | 6.36% | 10.6% | 3.54% | 6.18% | 4.27% | 6.36% | 3.66% | 7.73% | 1.45% | 5.96% | 0.93% | 1.05% | 1.43% | 0.04% | 8.2% | 9.6% | 4.51% | 8.22% | 4.94% |
| O=C(Nc1n[nH]c2cc(-c3ccccc3)ccc12)C1CC1 | 4.91% | 8.78% | 20.4% | 2.33% | 8.97% | 4.04% | 9.67% | 4.85% | 19.4% | 6.45% | 13.3% | 2.92% | 2.17% | 11.3% | 7.93% | 4.67% | 5.93% | 1.54% | 0.17% | 4.42% |
